# Structures can show the parent of a compound that is named as a salt.
# Tested on: Saccharomyces cerevisiae BY4741 SeMeCo community
# Assay: z-score of subpopulation abundance vs DMSO median, subpopulation auxotrophic for HLUM; higher = larger share of this subpopulation than in DMSO controls
# Conditions: 10 µM; 24 h; SM minimal medium; subpopulation (auxotrophy): HLUM
# How it was run: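 A community of Saccharomyces cerevisiae BY4741 was built from four plasmids that each restored one auxotrophy and encoded a distinct fluorescent protein. Pre-grown overnight to OD600 1.0 and diluted to 0.3, it was dispensed at 70 µl into 384-well plates acoustically predosed with library drugs for a final 10 µM, and grown 24 h in minimal SM medium. Cells were then paraformaldehyde-fixed and imaged by automated confocal microscopy. Thresholds and autofluorescence correction came from single-auxotroph fluorescent strains, and each subpopulation's abundance was scored as a z-score relative to the vehicle-well median.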
row,SMILES,z-score of subpopulation abundance
1,CCCCOc1cc(C(=O)NCCN(CC)CC)c2ccccc2n1 [Dibucaine HCl],-0.06
2,Clc1ccc(CSC(Cn2ccnc2)c2ccc(Cl)cc2Cl)cc1 (stereo not given) [Sulconazole Nitrate],10.5
3,C[C@]12CC[C@@H]3c4ccc(O)cc4CC[C@H]3[C@@H]1CC[C@@H]2OC(=O)CCC1CCCC1 [Estradiol Cypionate],0.52
4,C[C@@H](NCCCc1cccc(C(F)(F)F)c1)c1cccc2ccccc12 [Cinacalcet HCl],1.57
5,Cc1cc(/C=C/c2ccc3cc(N(C)C)ccc3[n+]2C)c(C)n1-c1ccccc1 [pyrvinium],-0.49
6,O=C(Cn1cnnn1)N[C@@H]1C(=O)N2C(C(=O)O)=C(CSc3nncs3)CS[C@H]12 [Ceftezole sodium],0.82
7,CC[N+](C)(C)c1cccc(O)c1 [Edrophonium chloride],0.62
8,Nc1ccc(S(N)(=O)=O)cc1 [Sulfanilamide],-0.65
9,CCCN(CCC)CCc1cccc2c1CC(=O)N2 [Ropinirole HCl],0.64
10,CN(C)CCCC1(c2ccc(F)cc2)OCc2cc(C#N)ccc21 (stereo not given) [Citalopram HBr],1.38
11,CN1CCCN=C1/C=C/c1cccs1 [Pyrantel Pamoate],-0.17
12,CCCCCC(=O)O[C@]1(C(C)=O)CC[C@H]2[C@@H]3CCC4=CC(=O)CC[C@]4(C)[C@H]3CC[C@@]21C [Hydroxyprogesterone caproate],0.74
13,C[C@]12CCC(=O)C=C1[C@@H]1C[C@@H]1[C@H]1[C@@H]3[C@@H]4C[C@@H]4[C@@]4(CCC(=O)O4)[C@@]3(C)CC[C@@H]12 [Drospirenone],-0.05
14,CCC(C)(C)c1ccc(CC(C)CN2C[C@@H](C)O[C@@H](C)C2)cc1 (stereo not given in full) [Amorolfine HCl],5.77
15,CC(=O)N[C@H]1[C@H]([C@H](O)[C@H](O)CO)OC(C(=O)O)=C[C@@H]1NC(=N)N [Zanamivir],0.38
16,CCC(=O)c1c(O)cc(O)cc1O [Flopropione],-0.26
17,COc1ccc(C(C)=O)c(O)c1 [Paeonol],0.01
18,Cc1cc(NS(=O)(=O)c2ccc(N)cc2)no1 [Sulfamethoxazole sodium],-0.74
19,NC12CC3CC(CC(C3)C1)C2 [Amantadine],-0.31
20,COC(=O)C1=C(C)NC(C)=C(C(=O)OC(C)(C)CN(C)CCC(c2ccccc2)c2ccccc2)C1c1cccc([N+](=O)[O-])c1 (stereo not given) [Lercanidipine],1.54
21,NC1CCN(c2nc3c(cc2F)c(=O)c(C(=O)O)cn3-c2ccc(F)cc2F)C1 (stereo not given) [Tosufloxacin p-Toluenesulfonate Hydrate],-0.36
22,CC1(C)S[C@@H]2[C@H](NC(=O)[C@H](N)c3ccc(O)cc3)C(=O)N2[C@H]1C(=O)O [Amoxicillin],0.49
23,CCC1=C(C)CN(C(=O)NCCc2ccc(S(=O)(=O)NC(=O)N[C@H]3CC[C@H](C)CC3)cc2)C1=O [Glimepiride],0.7
24,Clc1ccc(CCC(Cn2ccnc2)Sc2c(Cl)cccc2Cl)cc1 (stereo not given) [Butoconazole],32.1
25,Cc1ccc(Sc2ccccc2N2CCNCC2)c(C)c1 [Vortioxetine],-0.06
26,Clc1ccc(CCC(Cn2ccnc2)Sc2c(Cl)cccc2Cl)cc1 (stereo not given) [Butoconazole nitrate],20.4
27,CC[C@@H]1/C=C(\C)C[C@H](C)C[C@H](OC)[C@H]2O[C@@](O)(C(=O)C(=O)N3CCCC[C@H]3C(=O)O[C@H](/C(C)=C/[C@@H]3CC[C@H](Cl)[C@H](OC)C3)[C@H](C)[C@@H](O)CC1=O)[C@H](C)C[C@@H]2OC [Pimecrolimus],2.63
28,CN(Cc1cnc2nc(N)nc(N)c2n1)c1ccc(C(=O)N[C@@H](CCC(=O)O)C(=O)O)cc1 [Methotrexate],6.15
29,CCC[S+]([O-])c1ccc2[nH]c(NC(=O)OC)nc2c1 (stereo not given) [Albendazole Oxide],-1.11
30,COC(=O)C1=C(C)NC(C)=C(C(=O)OC)C1c1ccccc1[N+](=O)[O-] [Nifedipine],1.1
